From PubChem BioAssay (EPA / NIEHS)
Records with an inconclusive call do not appear. Calls of active or inactive are those of the source. How the source made its calls, unless noted: active means hit-call score of the fitted dose curve at least 0.9, where 1 is the maximum; inconclusive means response in the unintended direction; inactive means score below 0.9.

Legend:
[1] = ATG_TAL_CIS: Attagene CIS-FACTORIAL HepG2 Assay for human TAL Basal Promoter (AID 2282966; active means hit-call score of the fitted dose curve at least 0.9, where 1 is the maximum; inactive means score below 0.9;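 further: background control endpoint measuring basal TAL promoter reporter mRNA not a specific factor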); settings: HepG2 Attagene cis-factorial TAL promoter reporter; actives raise or lower the signal
Outline: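 In this cell-based multiplex, HepG2 liver cells bearing cis-promoter reporter constructs are dosed for 24 hours. Total RNA is reverse-transcribed and amplified, labelled fragments are sized by capillary electrophoresis, and signal changes are fitted bidirectionally versus DMSO.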

[2] = ATG_TGFb_CIS: Attagene CIS-FACTORIAL HepG2 Assay for human Transforming Growth Factor (TGF) (AID 2282967; active means hit-call score of the fitted dose curve at least 0.9, where 1 is the maximum; inactive means score below 0.9); settings: HepG2 Attagene CIS TGFb reporter, mRNA transcription; actives raise or lower the signal
Outline: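 Bidirectional fitting relative to DMSO gave the endpoint. Underlying data: reporter mRNA from HepG2 cells carrying transiently transfected cis-regulated reporter constructs, harvested 24 h after dosing and analyzed by RT-PCR and capillary electrophoresis.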

[3] = ATG_VDRE_CIS: Attagene CIS-FACTORIAL HepG2 Assay for human Vitamin D Receptor Element (VDRE) (AID 2282968; active means hit-call score of the fitted dose curve at least 0.9, where 1 is the maximum; inactive means score below 0.9); settings: HepG2 VDRE cis-reporter transcription, actives raise or lower the signal
Outline: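 In transiently transfected HepG2 liver cells, gain or loss of reporter mRNA after 24 h exposure is scored relative to DMSO, using fluorescence detection by capillary electrophoresis of RT-PCR products.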

[4] = biological target: Nuclear receptor subfamily 1 group I member 3 (Homo sapiens) (UniProt Q14994); assay: ATG_CAR_TRANS: Attagene TRANS-FACTORIAL HepG2 Assay for human Constitutive Androstane Receptor (CAR) (AID 2282969); settings: HepG2 Attagene TRANS-FACTORIAL CAR reporter;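 further: activators raise reporter mRNA above DMSO so AC50 marks induction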
Outline: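 Readout is reporter mRNA induction, quantified by fluorescent primer extension and capillary electrophoresis after RT-PCR. Cells were HepG2 transiently carrying chimeric NR-Gal4 constructs with GAL4-UAS reporters, treated for 24 h; activity scored upward from DMSO.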

[5] = biological target: Steroid hormone receptor ERR1 (Homo sapiens) (UniProt P11474); assay: ATG_ERRa_TRANS: Attagene TRANS-FACTORIAL HepG2 Assay for human Estrogen-Related Receptor alpha (ERRa) (AID 2282971); settings: HepG2 Attagene TRANS reporter, ERRa transactivation
Outline: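 Transfected HepG2, 24 h dosing, ERRa-Gal4 chimera driving GAL4-UAS reporter. Readout: reporter mRNA via RT-PCR plus capillary electrophoresis (fluorescence). Positive direction vs DMSO control.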

[6] = biological target: X-box-binding protein 1 (Homo sapiens) (UniProt P17861); assay: ATG_Xbp1_CIS: Attagene CIS-FACTORIAL HepG2 Assay for human X-box Binding Protein 1 (XBP1) (AID 2282972; active means hit-call score of the fitted dose curve at least 0.9, where 1 is the maximum; inactive means score below 0.9); settings: HepG2 XBP1 cis-element reporter, Attagene multiplex; actives raise or lower the signal
Outline: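 Fluorescence-labelled cDNA fragments from reporter transcripts, separated by capillary electrophoresis, give the signal. Source: HepG2 cells transfected with promoter-driven reporter units, harvested 24 h post-dose. DMSO served as reference for bidirectional curve fitting.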

[7] = ATG_M_19_TRANS: Attagene TRANS-FACTORIAL HepG2 Assay for M19 Transcription Factor (Internal Marker) (AID 2282974); settings: HepG2 Attagene TRANS-FACTORIAL M19 internal marker reporter
Outline: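 HepG2 transiently transfected with GAL4-UAS multiplex reporter constructs, exposed 24 h; reporter RNA quantified by RT-PCR, 6-FAM labeling, HpaI digestion and capillary electrophoresis; internal background marker fitted upward versus DMSO.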

[8] = ATG_GAL4_TRANS: Attagene TRANS-FACTORIAL HepG2 Assay for GAL4 (Internal Marker) (AID 2282976); settings: HepG2 Attagene TRANS GAL4 internal marker reporter
Outline: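 RT-PCR/capillary electrophoresis readout of reporter mRNA. HepG2, transient MRTU transfection (GAL4-UAS reporters), 24 h compound exposure. Background-control endpoint, positive direction vs DMSO baseline.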

[9] = biological target: Estrogen-related receptor gamma (Homo sapiens) (UniProt P62508); assay: ATG_ERRg_TRANS: Attagene TRANS-FACTORIAL HepG2 Assay for human Estrogen-Related Receptor gamma (ERRg) (AID 2282977); settings: HepG2 Attagene TRANS reporter, ERRg transactivation;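 further: hits increase reporter signal over DMSO so potencies reflect activators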
Outline: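 Transient HepG2 transfectants, 24 h compound exposure, GAL4-UAS reporter mRNA by RT-PCR/6-FAM labelling/capillary electrophoresis; positive direction vs DMSO.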

[10] = biological target: Glucocorticoid receptor (Homo sapiens) (UniProt P04150); assay: ATG_GR_TRANS: Attagene TRANS-FACTORIAL HepG2 Assay for human Glucocorticoid Receptor (GR) (AID 2282978); settings: HepG2 Attagene TRANS GR reporter, mRNA transcription;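 further: activators score as hits since higher reporter transcript over DMSO is fitted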
Outline: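 HepG2 cells transiently transfected with GAL4-UAS reporter units and exogenous GR-Gal4 chimera, dosed 24 h. Reporter mRNA by RT-PCR, FAM labeling, HpaI digest and capillary electrophoresis; gain-of-signal fit versus DMSO.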

[11] = biological target: Oxysterols receptor LXR-alpha (Homo sapiens) (UniProt Q13133); assay: ATG_LXRa_TRANS: Attagene TRANS-FACTORIAL HepG2 Assay for human Liver X Receptor alpha (LXRa) (AID 2282980); settings: HepG2 Attagene TRANS reporter, LXRa transactivation
Outline: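 Read-out: reporter transcript levels by RT-PCR plus capillary electrophoresis, fluorescence intensity. Transiently transfected HepG2, exogenous NR-GAL4 chimera, GAL4-UAS reporters; 24 h compound exposure. Activity = increase over DMSO negative control.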

[12] = biological target: Oxysterols receptor LXR-beta (Homo sapiens) (UniProt P55055); assay: ATG_LXRb_TRANS: Attagene TRANS-FACTORIAL HepG2 Assay for human Liver X Receptor beta (LXRb) (AID 2282981); settings: HepG2 Attagene TRANS GAL4-LXRb reporter, mRNA
Outline: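 Cells: HepG2, transiently transfected with GAL4-UAS reporter units plus LXRb-Gal4 fusion. Treatment: 24 h. Detection: reporter mRNA by RT-PCR, 6-FAM labelling, HpaI digestion, capillary electrophoresis.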

[13] = ATG_M_06_TRANS: Attagene TRANS-FACTORIAL HepG2 Assay for M06 Transcription Factor (Internal Marker) (AID 2282983); settings: HepG2 Attagene TRANS M06 internal marker reporter
Outline: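 After a 24 h chemical treatment of transfected HepG2, RNA underwent DNase I treatment, reverse transcription and reporter-specific PCR; labelled, HpaI-digested products were sized by capillary electrophoresis. Signal increase relative to DMSO defined activity.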

[14] = ATG_M_32_TRANS: Attagene TRANS-FACTORIAL HepG2 Assay for M32 Transcription Factor (Internal Marker) (AID 2282984); settings: HepG2 Attagene TRANS M32 internal marker reporter;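 further: transcript level of a background control reporter unit measured by RT-PCR and capillary electrophoresis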
Outline: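 Using transiently transfected HepG2 cells exposed to test chemicals for 24 h, reporter transcripts are converted to labelled cDNA fragments and quantified by capillary electrophoresis. DMSO defines the activity baseline.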

[15] = biological target: Nuclear receptor subfamily 4 group A member 2 (Homo sapiens) (UniProt P43354); assay: ATG_NURR1_TRANS: Attagene TRANS-FACTORIAL HepG2 Assay for human Nuclear Receptor Related Protein 1 (NURR1) (AID 2282985); settings: HepG2 Attagene TRANS reporter, mRNA readout
Outline: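 Cells: HepG2, transiently transfected. Exposure: 24 h. Detection: fluorescence of labelled RT-PCR products separated by capillary electrophoresis; upward fit versus DMSO.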

[16] = biological target: Transcriptional activator Myb (Homo sapiens) (UniProt P10242); assay: ATG_Myb_CIS: Attagene CIS-FACTORIAL HepG2 Assay for human Myeloblastosis (Myb) Proto-Oncogene Transcription Factor (AID 2282986; active means hit-call score of the fitted dose curve at least 0.9, where 1 is the maximum; inactive means score below 0.9); settings: HepG2 Attagene CIS-FACTORIAL Myb reporter transcription; actives raise or lower the signal
Outline: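 Transiently transfected HepG2 cells carrying a multiplexed cis-promoter reporter set report endogenous Myb activity after 24 h compound exposure. Reporter mRNA is read by RT-PCR with capillary electrophoresis of fluorescent products, fitted bidirectionally against DMSO.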

[17] = biological target: Nuclear respiratory factor 1 (Homo sapiens) (UniProt Q16656); assay: ATG_NRF1_CIS: Attagene CIS-FACTORIAL HepG2 Assay for human Nuclear Respiratory Factor 1 (NRF1) Orphan Gene (AID 2282987; active means hit-call score of the fitted dose curve at least 0.9, where 1 is the maximum; inactive means score below 0.9); settings: HepG2 NRF1 cis-element reporter, Attagene multiplex; actives raise or lower the signal
Outline: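 HepG2 cells transiently transfected with multiple cis-regulated reporter units, exposed 24 h. Reporter mRNAs measured by RT-PCR, fluorescent labelling, HpaI digestion and capillary electrophoresis; bidirectional fitting against DMSO.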

[18] = biological target: Estrogen receptor (Homo sapiens) (UniProt P03372); assay: ATG_ERa_TRANS: Attagene TRANS-FACTORIAL HepG2 Assay for human Estrogen Receptor alpha (ERa) (AID 2282970); settings: HepG2 Attagene TRANS ERa GAL4 reporter, mRNA
Outline: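 After 24 h of compound treatment, RNA from HepG2 cells bearing transfected GAL4-UAS reporter constructs is converted to cDNA, amplified and fluorescently labelled. Capillary electrophoresis resolves the ERa-linked reporter; DMSO serves as negative control.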

[19] = biological target: Hepatocyte nuclear factor 4-alpha (Homo sapiens) (UniProt P41235); assay: ATG_HNF4a_TRANS: Attagene TRANS-FACTORIAL HepG2 Assay for human Hepatocyte Nuclear Factor 4 alpha (HNF4a) (AID 2282982); settings: HepG2 HNF4a transactivation reporter, mRNA readout
Outline: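 Transfected HepG2 reporter cells are dosed for 24 h; reporter RNA is reverse-transcribed, amplified, fluorescently labelled and HpaI-digested before CE sizing. Positive-direction fit against DMSO.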

[20] = biological target: Bile acid receptor (Homo sapiens) (UniProt Q96RI1); assay: ATG_FXR_TRANS: Attagene TRANS-FACTORIAL HepG2 Assay for Farnesoid X Receptor (FXR) (AID 2282979); settings: HepG2 Attagene TRANS FXR-GAL4 reporter transcription;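 further: hits raise reporter mRNA above DMSO so AC50 marks FXR activation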
Outline: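 Read-out: fluorescent reporter transcripts quantified by capillary electrophoresis after RT-PCR of total RNA. Source cells were HepG2 transiently carrying chimeric NR-GAL4 plus GAL4-UAS reporter units, dosed 24 h. Activity fitted upward relative to DMSO baseline.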

Measured: AC50

Sequence of Glucocorticoid receptor (Homo sapiens) (P04150 whole entry, looked up, the tested form may be a part): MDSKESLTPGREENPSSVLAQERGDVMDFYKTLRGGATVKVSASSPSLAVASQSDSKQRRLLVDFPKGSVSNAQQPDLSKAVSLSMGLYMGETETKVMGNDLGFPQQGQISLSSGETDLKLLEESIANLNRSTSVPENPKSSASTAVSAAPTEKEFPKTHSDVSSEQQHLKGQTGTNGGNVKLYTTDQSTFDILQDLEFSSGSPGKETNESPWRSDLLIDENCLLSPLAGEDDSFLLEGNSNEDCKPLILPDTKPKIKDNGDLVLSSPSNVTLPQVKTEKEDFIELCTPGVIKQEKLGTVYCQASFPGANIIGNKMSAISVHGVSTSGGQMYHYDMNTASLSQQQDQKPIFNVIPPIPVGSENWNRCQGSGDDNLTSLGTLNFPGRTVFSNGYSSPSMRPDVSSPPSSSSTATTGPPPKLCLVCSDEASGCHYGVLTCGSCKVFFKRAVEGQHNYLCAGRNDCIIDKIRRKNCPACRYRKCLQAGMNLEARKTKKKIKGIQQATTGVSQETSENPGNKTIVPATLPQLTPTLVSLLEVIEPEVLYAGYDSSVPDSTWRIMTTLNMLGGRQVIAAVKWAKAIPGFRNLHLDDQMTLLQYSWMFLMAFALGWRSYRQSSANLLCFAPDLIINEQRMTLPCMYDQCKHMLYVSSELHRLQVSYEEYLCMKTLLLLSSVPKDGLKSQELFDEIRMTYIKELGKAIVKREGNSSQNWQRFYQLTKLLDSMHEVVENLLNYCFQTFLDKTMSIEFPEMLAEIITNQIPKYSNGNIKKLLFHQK
Sequence of X-box-binding protein 1 (Homo sapiens) (P17861 whole entry, looked up, the tested form may be a part): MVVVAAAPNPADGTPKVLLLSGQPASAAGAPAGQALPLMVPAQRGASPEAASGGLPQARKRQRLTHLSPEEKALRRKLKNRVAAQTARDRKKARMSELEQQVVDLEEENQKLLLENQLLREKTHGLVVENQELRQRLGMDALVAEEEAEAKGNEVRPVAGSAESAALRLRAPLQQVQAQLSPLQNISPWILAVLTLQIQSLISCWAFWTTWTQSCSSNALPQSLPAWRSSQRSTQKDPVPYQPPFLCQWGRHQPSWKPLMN
Sequence of Nuclear receptor subfamily 1 group I member 3 (Homo sapiens) (Q14994 whole entry, looked up, the tested form may be a part): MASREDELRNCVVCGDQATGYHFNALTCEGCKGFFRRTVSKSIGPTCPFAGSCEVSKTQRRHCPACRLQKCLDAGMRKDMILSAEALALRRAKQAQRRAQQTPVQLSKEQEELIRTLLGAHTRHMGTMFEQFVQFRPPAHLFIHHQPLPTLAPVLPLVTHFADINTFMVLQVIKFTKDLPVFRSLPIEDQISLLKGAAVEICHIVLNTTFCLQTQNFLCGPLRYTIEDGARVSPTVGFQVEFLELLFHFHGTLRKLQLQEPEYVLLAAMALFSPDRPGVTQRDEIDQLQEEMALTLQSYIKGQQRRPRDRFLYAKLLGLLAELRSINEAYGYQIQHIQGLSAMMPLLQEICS
Sequence of Nuclear respiratory factor 1 (Homo sapiens) (Q16656 whole entry, looked up): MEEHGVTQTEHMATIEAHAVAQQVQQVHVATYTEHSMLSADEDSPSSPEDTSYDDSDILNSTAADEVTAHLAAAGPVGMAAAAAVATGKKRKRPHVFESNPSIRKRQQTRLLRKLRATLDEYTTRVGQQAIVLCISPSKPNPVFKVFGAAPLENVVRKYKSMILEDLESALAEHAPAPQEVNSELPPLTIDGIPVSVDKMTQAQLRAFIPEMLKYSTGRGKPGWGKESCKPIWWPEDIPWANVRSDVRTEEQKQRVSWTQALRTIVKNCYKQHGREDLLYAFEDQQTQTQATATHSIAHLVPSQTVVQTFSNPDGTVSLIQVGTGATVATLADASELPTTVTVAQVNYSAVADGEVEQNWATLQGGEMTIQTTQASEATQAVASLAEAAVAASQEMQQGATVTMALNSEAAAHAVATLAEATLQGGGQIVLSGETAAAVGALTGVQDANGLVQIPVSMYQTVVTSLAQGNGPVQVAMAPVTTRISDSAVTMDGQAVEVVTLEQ
Sequence of Hepatocyte nuclear factor 4-alpha (Homo sapiens) (P41235 whole entry, looked up): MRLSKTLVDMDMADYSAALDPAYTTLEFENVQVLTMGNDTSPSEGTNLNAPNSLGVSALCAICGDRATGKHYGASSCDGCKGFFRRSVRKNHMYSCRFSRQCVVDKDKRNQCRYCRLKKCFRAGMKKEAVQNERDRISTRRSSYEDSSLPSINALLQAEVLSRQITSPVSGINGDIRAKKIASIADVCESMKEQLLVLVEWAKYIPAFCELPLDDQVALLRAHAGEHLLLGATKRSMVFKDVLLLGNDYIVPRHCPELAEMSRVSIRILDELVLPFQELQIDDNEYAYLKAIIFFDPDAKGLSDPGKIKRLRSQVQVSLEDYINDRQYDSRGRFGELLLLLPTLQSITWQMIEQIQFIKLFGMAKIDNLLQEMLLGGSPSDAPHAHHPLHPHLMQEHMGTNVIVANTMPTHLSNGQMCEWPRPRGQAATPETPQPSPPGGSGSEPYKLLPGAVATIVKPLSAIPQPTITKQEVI
Sequence of Steroid hormone receptor ERR1 (Homo sapiens) (P11474 whole entry, looked up, the tested form may be a part): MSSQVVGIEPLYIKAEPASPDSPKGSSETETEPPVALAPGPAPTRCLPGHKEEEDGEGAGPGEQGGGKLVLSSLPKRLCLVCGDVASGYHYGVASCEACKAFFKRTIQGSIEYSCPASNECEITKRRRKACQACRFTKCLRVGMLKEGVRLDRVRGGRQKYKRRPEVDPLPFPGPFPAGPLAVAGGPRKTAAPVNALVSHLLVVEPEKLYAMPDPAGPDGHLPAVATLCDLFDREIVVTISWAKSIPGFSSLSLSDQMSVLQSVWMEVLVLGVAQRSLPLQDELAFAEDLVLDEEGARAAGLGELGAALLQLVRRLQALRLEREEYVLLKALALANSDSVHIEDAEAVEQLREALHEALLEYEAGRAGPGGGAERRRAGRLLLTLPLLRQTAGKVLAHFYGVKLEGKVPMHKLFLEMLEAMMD
Sequence of Estrogen receptor (Homo sapiens) (P03372 whole entry, looked up, the tested form may be a part): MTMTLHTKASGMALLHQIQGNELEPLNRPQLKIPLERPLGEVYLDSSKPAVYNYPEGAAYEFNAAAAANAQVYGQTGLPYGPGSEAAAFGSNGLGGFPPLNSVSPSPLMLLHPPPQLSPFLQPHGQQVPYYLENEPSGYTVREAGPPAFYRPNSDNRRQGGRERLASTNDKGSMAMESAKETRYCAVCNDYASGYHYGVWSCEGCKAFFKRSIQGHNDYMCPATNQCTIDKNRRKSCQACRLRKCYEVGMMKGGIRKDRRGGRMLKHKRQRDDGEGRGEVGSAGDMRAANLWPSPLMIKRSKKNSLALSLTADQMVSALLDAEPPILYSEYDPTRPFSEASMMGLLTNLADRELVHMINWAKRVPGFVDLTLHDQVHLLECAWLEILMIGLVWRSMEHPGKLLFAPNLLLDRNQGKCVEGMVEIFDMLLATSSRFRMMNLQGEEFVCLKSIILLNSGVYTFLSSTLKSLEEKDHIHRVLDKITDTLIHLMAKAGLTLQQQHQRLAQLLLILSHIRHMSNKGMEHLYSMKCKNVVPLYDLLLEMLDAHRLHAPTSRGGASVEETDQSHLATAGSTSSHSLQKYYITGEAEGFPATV
Sequence of Transcriptional activator Myb (Homo sapiens) (P10242 whole entry, looked up): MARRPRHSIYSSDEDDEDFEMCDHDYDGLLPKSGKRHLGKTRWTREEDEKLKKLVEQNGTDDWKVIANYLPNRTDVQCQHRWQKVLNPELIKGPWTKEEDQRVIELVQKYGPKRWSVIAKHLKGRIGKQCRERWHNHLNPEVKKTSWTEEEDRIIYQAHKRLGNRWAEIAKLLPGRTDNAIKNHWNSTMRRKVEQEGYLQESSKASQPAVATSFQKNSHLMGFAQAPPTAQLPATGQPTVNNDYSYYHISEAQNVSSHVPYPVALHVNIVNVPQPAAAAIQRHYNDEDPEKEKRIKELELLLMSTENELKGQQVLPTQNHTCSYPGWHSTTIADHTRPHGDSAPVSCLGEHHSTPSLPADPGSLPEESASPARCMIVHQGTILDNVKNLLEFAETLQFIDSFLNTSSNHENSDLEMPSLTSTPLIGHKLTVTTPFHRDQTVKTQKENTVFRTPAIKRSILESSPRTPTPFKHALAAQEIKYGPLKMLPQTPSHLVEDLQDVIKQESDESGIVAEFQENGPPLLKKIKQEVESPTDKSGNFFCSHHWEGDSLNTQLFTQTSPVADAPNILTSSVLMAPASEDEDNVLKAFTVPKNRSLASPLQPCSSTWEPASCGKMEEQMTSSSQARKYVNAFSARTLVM
Sequence of Oxysterols receptor LXR-alpha (Homo sapiens) (Q13133 whole entry, looked up, the tested form may be a part): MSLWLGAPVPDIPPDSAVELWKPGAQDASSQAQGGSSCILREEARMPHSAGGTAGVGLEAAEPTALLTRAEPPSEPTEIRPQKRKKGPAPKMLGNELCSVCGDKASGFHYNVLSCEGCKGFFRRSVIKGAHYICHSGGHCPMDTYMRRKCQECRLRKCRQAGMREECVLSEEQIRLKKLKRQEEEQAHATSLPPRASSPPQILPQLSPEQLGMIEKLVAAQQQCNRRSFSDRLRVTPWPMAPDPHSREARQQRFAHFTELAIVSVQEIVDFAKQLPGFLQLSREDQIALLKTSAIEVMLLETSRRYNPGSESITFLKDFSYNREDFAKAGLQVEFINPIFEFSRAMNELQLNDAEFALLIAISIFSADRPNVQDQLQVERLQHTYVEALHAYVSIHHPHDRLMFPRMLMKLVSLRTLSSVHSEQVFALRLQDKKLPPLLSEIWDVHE
Sequence of Oxysterols receptor LXR-beta (Homo sapiens) (P55055 whole entry, looked up, the tested form may be a part): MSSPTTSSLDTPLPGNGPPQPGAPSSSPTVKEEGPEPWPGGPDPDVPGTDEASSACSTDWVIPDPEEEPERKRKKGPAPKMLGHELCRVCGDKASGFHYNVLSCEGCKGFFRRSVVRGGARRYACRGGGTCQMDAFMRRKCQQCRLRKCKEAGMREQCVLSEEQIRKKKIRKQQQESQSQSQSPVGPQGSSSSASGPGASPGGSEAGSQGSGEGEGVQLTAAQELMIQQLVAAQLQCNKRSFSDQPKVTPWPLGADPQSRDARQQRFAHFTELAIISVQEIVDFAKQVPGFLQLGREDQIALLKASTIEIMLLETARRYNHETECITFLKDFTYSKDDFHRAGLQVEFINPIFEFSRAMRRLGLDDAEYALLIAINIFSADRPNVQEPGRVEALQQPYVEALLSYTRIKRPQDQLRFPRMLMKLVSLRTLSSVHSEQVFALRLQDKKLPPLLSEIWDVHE

COC(=O)OC
not listed: [18] | [19] | [20]
inactive: all other assays above

CCCCc1ccc(N)cc1
active: [18] 12.8 µM
inactive: [1] | [2] | [3] | [4] | [10] | [19] | [13] | [14] | [16] | [17]

CCCCCCCCCOC(C)=O
inactive: [1] | [2] | [3] | [4] | [18] | [6] | [7] | [8] | [20] | [14] | [16]

Nc1cc([N+](=O)[O-])ccc1O
not listed: [11] | [12] | [18] | [20]
inactive: all other assays above

O=Nc1ccc(Nc2ccccc2)cc1
active: [3] 30.3 µM | [4] 26.7 µM | [18] 34.9 µM | [17] 56.3 µM
not listed: [5] | [6] | [8] | [10] | [13] | [15]
inactive: all other assays above

CC(=O)OCC=Cc1ccccc1
not listed: [11] | [12] | [13] | [18] | [19]
inactive: all other assays above

C=C(C)C(=O)Nc1ccc(Cl)c(Cl)c1
active: [3] 20.6 µM | [15] 69.8 µM
not listed: [5] | [9] | [10] | [14] | [19] | [20]
inactive: all other assays above

CC(C)c1cccc(O)c1
active: [18] 71.2 µM
not listed: [8] | [12] | [19] | [20]
inactive: all other assays above

Cc1ccc2sc3cccc(C)c3c2c1
inactive: [1] | [2] | [3] | [4] | [18] | [10] | [20] | [19] | [13] | [16] | [17]

CC(C)c1ccc(C(C)C)cc1
active: [2] 171 µM
not listed: [5] | [8] | [9] | [11] | [12] | [19]
inactive: all other assays above

Nc1ccc(F)c([N+](=O)[O-])c1
not listed: [5] | [11] | [13] | [15] | [20]
inactive: all other assays above

CCc1c(C)cc(N)c(CC)c1N
not listed: [11] | [12] | [13] | [15]
inactive: all other assays above

CNC[C@H](O)c1cccc(O)c1
inactive: [1] | [2] | [3] | [4] | [5] | [6] | [7] | [8] | [19] | [15] | [16]

CC(=O)OCCC(C)CC(C)(C)C (configuration not stated)
not listed: [5] | [7] | [8] | [9] | [11] | [12] | [14] | [19]
inactive: all other assays above

O=C1OC2(c3cc(Br)c(O)c(Br)c3Oc3c2cc(Br)c(O)c3Br)c2c(Cl)c(Cl)c(Cl)c(Cl)c21
active: [1] 26.1 µM | [2] 58.4 µM | [3] 16.4 µM
not listed: [12] | [13] | [17] | [19] | [20]
inactive: all other assays above

Cc1ncc([N+](=O)[O-])n1C
not listed: [5] | [10] | [11] | [13] | [14] | [17] | [19]
inactive: all other assays above

CCOC(=S)SSC(=S)OCC
not listed: [5] | [8] | [9] | [12] | [13] | [15] | [20]
inactive: all other assays above

Cc1ccc(Nc2ccc(O)c3c2C(=O)c2ccccc2C3=O)cc1
not listed: [5] | [8] | [9] | [10] | [11] | [13] | [15] | [19]
inactive: all other assays above

CCCCOCCOCCSC#N
not listed: [5] | [9] | [11] | [15] | [18] | [20]
inactive: all other assays above

CC(C)=CCCC(C)=CCCC(C)=CCO
not listed: [5] | [8] | [9] | [10] | [13] | [18] | [19] | [20]
inactive: all other assays above
